Reference: PubChem BioAssay AID624330 (Southern Research Specialized Biocontainment Screening …, 2012)
The campaign covered roughly 340,000 compounds. About 2,100 (0.62%) were called active. Only a sample is shown. Entries with a potency or affinity are not part of this list. Unmarked numbers belong to inactive results.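 How the source made its calls: active means first-screen hits whose inhibition reached a set limit at any dose in the follow-up dose series; inconclusive means inhibition above the set first-screen limit but never retested; inactive means the rest.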

molecular target: Rac GTPase-activating protein 1 (Homo sapiens) (UniProt Q9H0H5); test: MgcRacGAP GTPase-activating activity inhibitors, confirmation, biochemical, ADP Hunter fluorescence, primary and confirmatory (AID 624330); conditions: MgcRacGAP-stimulated Rac1 GTP hydrolysis, at 30 µM, active compounds read high, GST-tagged Rac1 F28L mutant substrate;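 further: fluorescence reports GDP produced by GAP-driven GTP hydrolysis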
Sequence (Q9H0H5 whole entry, looked up): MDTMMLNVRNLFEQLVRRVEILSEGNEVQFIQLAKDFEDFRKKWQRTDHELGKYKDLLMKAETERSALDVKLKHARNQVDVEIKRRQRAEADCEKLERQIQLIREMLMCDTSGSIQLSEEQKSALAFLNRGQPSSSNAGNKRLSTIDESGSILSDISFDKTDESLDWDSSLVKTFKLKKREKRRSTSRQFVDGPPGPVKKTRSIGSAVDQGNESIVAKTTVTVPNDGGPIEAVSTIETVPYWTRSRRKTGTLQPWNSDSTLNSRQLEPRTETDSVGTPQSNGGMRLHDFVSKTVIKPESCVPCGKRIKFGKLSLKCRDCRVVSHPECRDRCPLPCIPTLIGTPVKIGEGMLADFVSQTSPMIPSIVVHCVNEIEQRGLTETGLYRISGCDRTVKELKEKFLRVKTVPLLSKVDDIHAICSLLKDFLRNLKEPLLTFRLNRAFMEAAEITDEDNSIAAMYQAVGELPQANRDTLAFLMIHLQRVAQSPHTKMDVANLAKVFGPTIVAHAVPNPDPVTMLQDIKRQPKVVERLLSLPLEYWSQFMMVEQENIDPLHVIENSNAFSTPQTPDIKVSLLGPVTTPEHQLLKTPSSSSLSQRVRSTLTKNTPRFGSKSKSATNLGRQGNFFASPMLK

Compared with `Nc1nc(-c2ccccc2)c(-c2ccccc2)s1`, `Cc1ccc(-c2nc(N)sc2-c2ccccc2)cc1C` is lower in inhibition: 10.3% for the first, 8.82% for the second.

First: O=S(=O)(NCCCN1CCOCC1)c1ccc(Cl)s1
Second: CC(C)c1nc(SCC(=O)Nc2ccc(N3CCOCC3)cc2)c2ccccc2n1
The inhibition of the first is lower: 1.35% for the first, 9.39% for the second.

Going from `C/C(=C\C(=O)c1cccnc1)Nc1ccc(C(=O)O)cc1` to `CC(=O)Nc1ccc(N/C(C)=C/C(=O)c2cccnc2)cc1`, the inhibition falls from -0.69% to -2.43%.

Compared with `O=C(Nc1ccccc1O)c1ccc(C(=O)c2ccccc2)o1`, `COc1ccc(NC(=O)c2ccc(C(=O)c3ccccc3)o2)cc1` is lower in inhibition: 3.33% for the first, 1.49% for the second.

First: COc1ccc(N/C(C)=C/C(=O)c2ccccc2)cc1
Second: C/C(=C\C(=O)c1ccccc1)Nc1ccc(Cl)c(Br)c1
The inhibition of the first is higher: 10.4% for the first, 6.98% for the second.

Compared with `CCN(CC(=O)NCc1ccc(Cl)cc1)C(=O)Cc1ccc(OC)cc1`, `COC(=O)c1ccc(/C=C/C(=O)c2ccc(OC)cc2)cc1` is lower in inhibition: 5.69% for the first, 4.33% for the second.

First: Cc1cc(C(=O)Nc2ccccc2[N+](=O)[O-])cs1
Second: COC(=O)c1ccccc1NC(=O)c1sc(Cl)nc1C
The inhibition of the first is lower: 0.21% for the first, 6.47% for the second.

Going from `CCOc1ccc(NC(=O)CN(C)C(=O)c2ccc(N3CCCCCC3)c([N+](=O)[O-])c2)cc1OCC` to `CCOc1ccc2c(c1)C(=O)c1cc(OCC(=O)O)ccc1-2`, the inhibition rises from 3.24% to 13.8%.

First: CCOC(=O)c1cnc2ccc(Cl)cc2c1NCCN(C)C
Second: CCOC(=O)c1ccc2ncc(C(=O)OCC)c(NCCN(C)C)c2c1
The inhibition of the first is higher: 14.5% for the first, -0.66% for the second.

Going from `CN(C)CCNc1ccc(-c2nn(C)c(=O)c3ccccc23)cc1[N+](=O)[O-]` to `Cc1[nH]n(-c2cccc([N+](=O)[O-])c2)c(=O)c1-c1ccccc1`, the inhibition rises from 3.29% to 8.04%.

Compared with `Cc1cc(NCCO)c2cc(O)ccc2n1`, `CCN(CC)CCCNC(=O)c1cc(-c2ccc(O)cc2)on1` is higher in inhibition: 15% for the first, 25.9% for the second.

Going from `CCN(CC)CCCNc1ncnc2ccccc12` to `CN(C)c1nc2ccccc2c(N)c1-c1ccccc1`, the inhibition rises from 8.44% to 31%.

Going from `O=C1C=CC(=O)C(CNc2ccc(C(=O)OCc3ccccc3)cc2)=C1` to `COC(=O)C(Cc1ccccc1)NC(=O)CNS(=O)(=O)c1ccc(Br)cc1` (stereo not given), the inhibition falls from 19.7% to -0.24%.

Going from `Fc1ccc(-c2nnc(N3CCOCC3)c3ccccc23)cc1F` to `Nc1c2ccccc2nc2ccccc12`, the inhibition rises from 10.8% to 12.6%.

First: CCCCOc1cccc(C(=O)O)c1
Second: COc1cccc(C(=O)NC2CCCc3ccccc32)c1 (stereo not given)
The inhibition of the first is lower: 4% for the first, 11.4% for the second.

Compared with `CC[N+](CC)(CC)CCOc1ccc(/C=C/c2ccccc2)cc1`, `COc1ccc(/C=C/C(=O)c2ccc(O)cc2)cc1` is lower in inhibition: 9.54% for the first, 4.28% for the second.

Going from `Cc1cc(OCCCCOc2ccc(S(N)(=O)=O)c(C)c2)ccc1S(N)(=O)=O` to `CCOc1ccc(N2C(=O)CC(Cc3cc(C)cc(C)c3)C2=O)cc1` (stereo not given), the inhibition rises from 6.93% to 7.28%.

First: O=C(c1ccc(Cl)c(S(=O)(=O)N2CCCCCC2)c1)N1CCCC(C(F)(F)F)C1 (stereo not given)
Second: CCOC(=O)C1CCN(C(=O)c2cc(S(=O)(=O)N3CCCCC3)ccc2C)CC1
The inhibition of the first is higher: 1.91% for the first, -9.49% for the second.

First: Oc1nc(Nc2ccc(F)cc2)sc1/C=C1\C=Nc2ccccc21
Second: Cn1c(O)c(/C=C2\C=Nc3ccccc32)sc1=Nc1ccc(C(=O)O)cc1
The inhibition of the first is higher: 10.4% for the first, 7.27% for the second.

First: CSc1nsc2nc(=O)c(/C=C3\C=Nc4ccccc43)c(N)n12
Second: O=c1[nH]c(=S)[nH]c(O)c1/C=C1\C=Nc2ccccc21
The inhibition of the first is higher: 1.86% for the first, -1.08% for the second.

Compared with `CC(=O)c1ccc(-n2c(CCC(=O)O)ccc2-c2ccc(Br)cc2)cc1`, `S=c1[nH]cc(-c2ccccc2)n1-c1cccc(Cl)c1` is lower in inhibition: 11.4% for the first, 6.88% for the second.

Compared with `CCCN(CC(=O)Nc1cccc(Br)c1)CC(=O)Nc1ccc(F)c(F)c1F`, `CCn1cc(C(=O)Nc2ccc(NC(=O)c3ccco3)cc2)c(=O)c2ccc(C)nc21` is lower in inhibition: 8.26% for the first, 0.62% for the second.

Going from `CCc1ccccc1S(=O)(=O)Cc1ccc(C(=O)NCc2cccs2)o1` to `CCC(=O)N1N=C(c2cccc(NS(C)(=O)=O)c2)CC1c1cccs1` (stereo not given), the inhibition rises from 1.89% to 11.9%.

First: O=C(CN(CC1CCCO1)C(=O)Cn1nnc(-c2ccc(F)cc2)n1)NC1CCCCC1 (stereo not given)
Second: O=C(CSc1nc2ccccc2o1)NCC1CCCO1 (stereo not given)
The inhibition of the first is lower: 3.03% for the first, 5.06% for the second.

First: Cc1cccc(C(C)Nc2ccc([N+](=O)[O-])cn2)c1 (stereo not given)
Second: Nc1c(-c2ccccc2)cnn1-c1cccc([N+](=O)[O-])c1
The inhibition of the first is lower: 1.95% for the first, 5.5% for the second.

Going from `CCn1cc(C(=O)N2CCN(c3ccc(OC)cc3)CC2)c2cc(OC)c(OC)cc2c1=O` to `COc1ccc(N2CCN(Cc3nc4cc(Cl)ccc4c(=O)[nH]3)CC2)cc1`, the inhibition falls from 18.7% to 15.2%.

Going from `CC(C)c1nnc(NC(=O)c2cccc(-n3cnnn3)c2)s1` to `Cc1cc(C)c(S(=O)(=O)NC(C)C)c(C)c1-n1cnnn1`, the inhibition falls from 10.5% to 4.49%.

Compared with `Cc1ccc(C2=NN=C(NC(=O)CSc3nnc4c5ccccc5n(C)c4n3)SC2)cc1`, `Cc1cc(C)nc(SCC(=O)NC2=NN=C(c3ccc(Br)cc3)CS2)n1` is lower in inhibition: 28.8% for the first, 27.2% for the second.

Going from `COc1ccc2nc(/C(C#N)=C\c3ccc(Oc4ccc([N+](=O)[O-])cn4)cc3)[nH]c2c1` to `COc1ccc2nc3cc(Cl)ccc3c(Nc3cc(C(C)C)c(O)cc3C)c2c1`, the inhibition rises from 5.92% to 7.74%.

First: Cc1cccc(N2C(=O)Cc3ccccc3C2=O)c1
Second: O=C1NC(=O)N(c2ccccc2)C1=O
The inhibition of the first is lower: 8.26% for the first, 10% for the second.

Compared with `Cc1ccc(C(c2nnnn2C2CCCC2)N2CCN(c3nc4ccccc4s3)CC2)cc1` (stereo not given), `CCC(c1nnnn1Cc1ccc(OC)cc1)N1CCN(c2ccc(OC)cc2)CC1` (stereo not given) is higher in inhibition: 4.8% for the first, 24.3% for the second.

Going from `Cc1ccc(OCC(=O)N/N=C\c2cccn2C)c([N+](=O)[O-])c1` to `O=C(O)COc1ccccc1/C=N/NC(=O)Cc1ccccc1`, the inhibition rises from 1.92% to 9.01%.

Compared with `Cc1ccc(N=Nc2ccc(O)cc2)c(Br)c1`, `Cc1ccc(N=C(N)N=C(N)N)cc1` is higher in inhibition: 14.6% for the first, 16.3% for the second.

Going from `CC(=O)C1C(c2cccc(F)c2)c2c(n[nH]c2C)CC1(C)O` (stereo not given) to `CC1(C)CC(NC(=O)C2CCC(=O)N(Cc3ccccc3F)C2)CC(C)(C)C1` (stereo not given), the inhibition falls from 9.67% to 6.51%.

Going from `COc1cc(NCc2ccccc2)c2ncn(Cc3ccccc3)c2c1` to `N#Cc1c2ccc(OCC(=O)NCc3ccco3)cc2n2ccccc12`, the inhibition rises from 6.64% to 8.65%.

Going from `Cc1cc(C(=O)CN2C(=O)NC3(CCCCC3)C2=O)c(C)n1Cc1ccc2c(c1)OCO2` to `COCCn1c(SCC(=O)c2ccc3c(c2)OCCO3)nnc1-c1ccco1`, the inhibition rises from 0.78% to 8.82%.

Going from `Nc1c(-c2cccc(Cl)c2)cnn1-c1ccccc1` to `O=c1c(N=Nc2ccccc2)c[nH]n1-c1ccccc1`, the inhibition falls from 20.3% to -5.5%.

First: COc1c[nH]n(-c2ccccc2)c(=O)c1=O
Second: COc1cc(/C=C/C(=O)OCC(=O)Nc2c(C)n(C)n(-c3ccccc3)c2=O)cc(OC)c1OC
The inhibition of the first is higher: 5.24% for the first, -6.63% for the second.

Going from `COC(=O)c1ccsc1NC(=O)c1ccco1` to `CCOC(=O)Cc1csc(NC(=O)/C=C/c2ccco2)n1`, the inhibition rises from 6.38% to 7.86%.

Going from `COc1cc(C(=O)COC(=O)c2ccncc2)cc(OC)c1OC` to `COc1cc(/C=C/C(=O)OCC(=O)Nc2c(C)n(C)n(-c3ccccc3)c2=O)ccc1OCC#N`, the inhibition falls from 4.46% to 3.82%.

Compared with `Cc1cc(C(=O)C(=O)N(C)C)c(C)n1-c1ccc(Cl)c(Cl)c1`, `COc1cccc(/C=C/C(=O)OC(C)C(=O)Nc2c(C)n(C)n(-c3ccccc3)c2=O)c1` (stereo not given) is lower in inhibition: 14.3% for the first, 1.46% for the second.

Going from `CC1CN(C(=O)c2ccc(NS(=O)(=O)c3cccc(Cl)c3)cc2)CC(C)O1` (stereo not given) to `CN(C)c1ccc(NC(=O)CSc2nc(C3CC3)nc3ccccc23)cc1`, the inhibition falls from 5.38% to -1.11%.

Going from `NS(=O)(=O)c1ccc(N=Cc2c(O)n(-c3nccs3)c(=O)c3ccccc23)cc1` to `Cc1c(NC(=O)C(C)OC(=O)/C=C/c2ccccc2)c(=O)n(-c2ccccc2)n1C` (stereo not given), the inhibition rises from 1.11% to 2.8%.

Compared with `Cc1ccc(NC(=O)N/C=C/c2ccco2)c(C)c1`, `COc1ccc(-c2nn(-c3ccccc3)cc2/C=N/NC(=S)NC(C)C)cc1OC` is lower in inhibition: 7.78% for the first, 7.12% for the second.

Compared with `CNC(=S)N1CCc2sccc2C1C` (stereo not given), `Cc1cc2c(cc1S(=O)(=O)N1CC(C)CC(C)C1)OCC(=O)N2` (stereo not given) is lower in inhibition: 9.43% for the first, 1.63% for the second.

First: Cc1cc(C)c(S(N)(=O)=O)c(C)c1-n1cnnn1
Second: CCOC(=O)Cc1csc(NC(=O)CSc2nc(N)c3c(C)c(C)sc3n2)n1
The inhibition of the first is higher: 1.87% for the first, -6.82% for the second.

Going from `CC(C)Cc1nc2sc3c(c2c(=O)n1N)CC(C)(C)OC3` to `CCCCCCn1c(CN2CCN(C)CC2)nc2c1c(=O)n(C)c(=O)n2C`, the inhibition rises from -0.31% to 0.38%.

In the case of `Oc1ccc(C[C@H]2CNC(=S)N2CC2CCCN2C[C@H](Cc2ccc(O)cc2)N2C[C@H](Cc3ccccc3)N(CCc3ccccc3)C2=S)cc1` (stereo not given in full), the inhibition is reported as 10.5%.
